Out of some 48,000 compounds screened, about 13,000 (27%) showed an effect of 50% or more. The list shows a part of the results.

In the assay the test system is Wolbachia pipientis. In words: Anti-Wolbachia Cell-Based Screen. Format: functional. Also noted: scale not given: in the data most compounds retested in dose-response had high values. Particulars: 5 µM.
Consider `CCN(CC)C(=O)C(c1ccccc1)N1CCn2c(C)nnc2C1` (configuration not stated), for which the “Percent Effect” value is -5.766%.

Consider `COc1ccc(NC(=O)N2CCOCC(CN(C)C)C2)c(C)c1` (configuration not stated), for which the “Percent Effect” value was -4.922%. For `CC(C#N)CNC(=O)Nc1ccc(-c2ccc[nH]2)cc1` (configuration not stated) the value was -13.54%; for `Cc1cc(C)n(C2CCN(C(=O)CN3C(=O)CSc4ccccc43)C2)n1` (configuration not stated), -2.821%. For the molecule `CNc1cc2c(nn1)CCN(C(=O)c1coc(Br)c1)C2`, the “Percent Effect” value was determined as 117.2%.

On to `CC(C)NC(=O)c1sc2ccccc2c1[C@H]1CC[C@H](CN)CC1.Cl`, for which the “Percent Effect” value turned out to be 141.4%. As to `CCC(C)C(=O)Nc1ccc(CCN2CCOCC2)cc1` (configuration not stated), the “Percent Effect” value was found to be 92.28%. As for `CC(c1nc(C2CC2)no1)N1CCN(Cc2cccnc2)CC1` (configuration not stated), the “Percent Effect” value is reported as 9.745%. For `O=C(c1[nH]nc(C2CC2)c1Cl)N1CCN(C2CC2)C(=O)C1`, the “Percent Effect” value was found to be -4.23%. For `CSCCC(=O)N1CCc2c(ncnc2N2CCOCC2)C1` the value was -13.57%; for `CCN(CC)c1ccc(C(=O)NCc2cccnc2-n2cncn2)cn1`, 14.25%. For `OCCOCCN1CCCC1c1nc2cc(F)ccc2[nH]1` (configuration not stated) the value was -0.6121%.

Consider `CN1CCCN(C(=O)c2nc3c(s2)CCCN3CC2CC2)CC1`, for which the “Percent Effect” value is 15.57%. As to `Cc1ccc(S(=O)(=O)N2CCn3nc(C)nc3C2)c(Cl)c1`, the “Percent Effect” value came out at 0.9769%. For `CCCn1nnnc1CSCc1cn2c(C)cccc2n1` the value was 8.521%. As for `CCn1c(CN2CCCC(O)(c3ccc(F)cc3)CC2)cnc1SC.O=C(O)CC(O)(CC(=O)O)C(=O)O` (configuration not stated), the “Percent Effect” value was 110.7%. For `COCC(=O)N1CC2=CC(C)(C)COc3ccc(OC)c(c32)C1` the value was 86.58%; for `COCCN(C)C[C@@H]1CN(C(=O)c2ccoc2)C[C@@H]1CO`, -5.57%. Take `Cc1ccc2nc(C)cc(C(=O)N3C[C@H]4CCC[C@@]4(CO)C3)c2c1`: the “Percent Effect” value is -30.24%. For `NCCc1nc(N(Cc2cncs2)C2CC2)c2ccccc2n1`, the “Percent Effect” value is -5.048%. With `CCc1n[nH]c(C2CN(CC(=O)NCCc3ccsc3)CCO2)n1` (configuration not stated), the “Percent Effect” value came out at -8.362%. As for `COCc1ccccc1C(=O)N(C)Cc1ncc(C)c(OC)c1C`, the “Percent Effect” value was 29.72%. For `O=C(C1CCC1)N1CCC2(CCN(Cc3cccc(F)c3)CC2)CC1.O=C(O)C(F)(F)F` the value was 18.44%; for `CC1(Cc2cccnc2)NCCc2[nH]cnc21` (configuration not stated), 0.4171%; for `CCCc1nc(C(=O)N2CCN(C(=O)OC)CC2)cs1`, -2.631%. For `Cc1cnn(CC2CCCN2CC(=O)Nc2cc(C)no2)c1` (configuration not stated) the value was 114.2%; for `Cn1cc(C[C@H]2[C@@H](OCC3CC3)CCN2C(=O)c2ccc[nH]2)cn1`, -34.09%. Turning to `CC(NC(=O)c1ccc(=O)n(C)c1)c1ccc(OCC2CC2)c(F)c1` (configuration not stated), the “Percent Effect” value is 7.042%.

Turning to `Cn1ccnc1NC[C@@H]1CCC[C@@H]2CN(CC3CC3)C[C@@H]21.O=C(O)C(F)(F)F`, the “Percent Effect” value is reported as 12.38%. As to `O=C(NCCNc1ccc(Br)cn1)c1ccc(O)cc1`, the “Percent Effect” value came out at -11.29%. As to `C[C@@H]1CN(Cc2ccccn2)C[C@]12CCN(Cc1cccnc1)C2=O.O=C(O)C(F)(F)F.O=C(O)C(F)(F)F.O=C(O)C(F)(F)F`, the “Percent Effect” value stood at 86.67%. Turning to `CC(C)Cn1cnc(S(=O)(=O)NCCc2nnc3ccccn23)c1`, the “Percent Effect” value is recorded as 8.202%. For `COc1ccccc1-c1noc(CNc2ccc(F)cc2OCCO)n1` the value was 0.4936%; for `O=C(c1ccc2nccn2c1)N1CCCC1c1noc(C2CC2)n1` (configuration not stated), 1.976%. In the case of `CC(C)n1ncc2cc(NC(=O)N3CCC(N4CCCC4)C3)cnc21` (configuration not stated), the “Percent Effect” value is -0.151%. For `O=C(N[C@@H]1CC[C@@H](N2CCCC2)[C@@H]1O)c1cc2cccc(F)c2[nH]1` the value was 98.49%. For `CC(C)C(C)(C#N)NC(=O)Cn1nnc(-c2cc3ccccc3o2)n1` (configuration not stated) the value was -0.9006%; for `CC(C)CCC(=O)N1CCN(C(=O)c2ccc3nccn3c2)CC1`, -6.791%; for `CC(C)C(=O)N1CCC[C@]2(C(=O)N(C)C)CN(c3ccccn3)C[C@@H]2C1.O=C(O)C(F)(F)F`, 109.6%. On to `COCCn1cc2c(n1)C(CNS(C)(=O)=O)OCC2` (configuration not stated), for which the “Percent Effect” value is recorded as 95.37%.

Consider `N#Cc1cccc(CN(CC(=O)N2CCCC2)CC2CCCO2)c1` (configuration not stated), for which the “Percent Effect” value is reported as 11.29%. For `CN(CCCNC(=O)c1ccc(C#N)cc1)CC(F)(F)F` the value was -0.8138%; for `CC(NC(=O)N1CCCN(Cc2cccs2)CC1)c1cccnc1` (configuration not stated), -8.61%. For `Cc1nn(C)c(C)c1C1CCCN1Cc1nc2ccccc2c(=O)[nH]1` (configuration not stated) the value was 97.01%. In the case of `CN(C)c1cc2c(nn1)CCN(C(=O)c1cc3c(s1)CCC3)C2`, the “Percent Effect” value is 9.509%. On to `CC(C)c1ccc(/C=C/CC(=O)NC2CCS(=O)(=O)CC2)cc1`, for which the “Percent Effect” value is reported as -29.94%. For `Cc1cc(C(=O)N(CCN(C)C)Cc2ccc(Cl)cc2)no1` the value was -11.55%; for `Cc1nc(CNC(=O)C(C)Oc2ccccc2F)no1` (configuration not stated), 94.07%; for `CCN(Cc1nc2c(cnn2C)c(=O)[nH]1)c1ccccc1C`, -6.85%.

Regarding `CCC(=O)Nc1ccc(F)cc1OC`, the “Percent Effect” value was -5.571%. Consider `CC1(C)CNC(=O)c2nc(-c3ccccc3)[nH]c2C1`, for which the “Percent Effect” value was found to be 3.068%. For `Cc1ccc(-c2nc(CC(=O)NCC(C)N3CCOCC3)cs2)o1` (configuration not stated) the value was -1.179%; for `Cc1noc(C)c1CNC(=O)C1(NS(C)(=O)=O)CCCCC1`, -47.58%; for `CCC(=O)N1CCCC1c1nccnc1Nc1ncccn1` (configuration not stated), -3.342%. `Cc1cc(C)c(N(CC(O)CNCc2ccco2)S(C)(=O)=O)c(C)c1.O=C(O)c1ccccc1` (configuration not stated): the “Percent Effect” value was determined as 101.1%. As to `Cn1c(C(F)(F)F)nn(CCNC(=O)NCc2ccccc2)c1=O`, the “Percent Effect” value is -13.86%. Regarding `CC(C)(O)CCc1ccc(C(=O)N2CCN(CC(F)(F)F)CC2)cc1`, the “Percent Effect” value came to 0.1309%. For `O=C(O)C(F)(F)F.O=C(O)C(F)(F)F.c1cc(CN2CCCC3(COCCN(Cc4c[nH]nn4)C3)C2)cs1` (configuration not stated) the value was -3.228%.

In the case of `COCCCN(Cc1cnc(C2CCCCC2)nc1)C1CCN(C)CC1`, the “Percent Effect” value was found to be 105.2%. Turning to `Cc1cnn(CC2CCCN2C(=O)c2ccc(F)c(F)c2)c1` (configuration not stated), the “Percent Effect” value was determined as 123.6%.

With `CC(C)(N)c1nc(C(F)F)cc(=O)[nH]1.Cl`, the “Percent Effect” value is 0.5685%. For `Cc1ccc(-c2nnc(CN3CCOC(Cn4cccn4)C3)o2)cc1` (configuration not stated) the value was -8.169%; for `CC(C)c1nnc2n1CCN(C(=O)c1ccc(OCC3CC3)cc1)C2`, 5.374%. For `CN(C)C1Cc2ccccc2N(S(=O)(=O)c2ccc(C#N)cc2)C1` (configuration not stated) the value was -15.49%; for `CN(C)C(=O)c1nc(-c2ccc(S(C)(=O)=O)cc2)c2cnccn12`, 107.6%; for `CCc1nc(C2CCCN(C(=O)c3ccc4[nH]cnc4c3)C2)no1` (configuration not stated), 87.55%. For the molecule `CC(C)(C)c1nc(CN2CCCC2Cn2cncn2)no1` (configuration not stated), the “Percent Effect” value is 86.44%.

(Values after ChEMBL document CHEMBL3988442, “University of Dundee, Small-Polar-MMV Screening Library” (2021).)
